PubChem BioAssay AID1159580 (chemical genetic matrix, 2015)
Among all 5,500 compounds or so, about 2,000 (36%) were called active. Another 18% or so got no clear call; they are omitted. Cut-off read from the data, not from the text of the source: active = normalized growth mostly below about 0.91 (no sharp cut-off); inconclusive = no clear call, values can overlap the other calls; inactive = mostly above about 0.92. The list shows a part of the results.

Experiment: chemical genetic growth profiling, strain panel (AID 1159580);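 note: tested at 20 µM; growth read once vehicle control cultures reached saturation at 30 °C; 1 = growth at the plate median or of vehicle wells; lower values mean less growth of the strain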
Conditions: growth OD

Measured: normalized growth

Nc1c2c(nc3ccccc13)CCCC2O (stereo not drawn)
inactive: S. cerevisiae deletion strains, locus YJR066W, strain TOR1, hits give low values 0.916 | S. cerevisiae deletion strains, locus YJR075W, strain HOC1, hits give low values 0.987 | S. cerevisiae deletion strains, locus YKL009W, strain mrt4, hits give low values 0.976 | S. cerevisiae deletion strains, locus YKL068W, hits give low values 0.987 | S. cerevisiae deletion strains, locus YKL085W, strain MDH1 (second series), hits give low values 0.991 | S. cerevisiae deletion strains, locus YKL085W, strain MDH1, hits give low values 0.991 | S. cerevisiae deletion strains, locus YKL160W, strain elf1, hits give low values 1.01 | S. cerevisiae deletion strains, locus YKL190W, strain CNB1, hits give low values 1.01 | S. cerevisiae deletion strains, locus YKR001C, strain vps1, hits give low values 0.989 | S. cerevisiae deletion strains, locus YKR026C, strain gcn3, hits give low values 1.01 | S. cerevisiae deletion strains, locus YKR091W, strain srl3, hits give low values 0.998 | S. cerevisiae deletion strains, locus YLL001W, strain dnm1, hits give low values 0.983 | S. cerevisiae deletion strains, locus YLL026W, hits give low values 0.996 | S. cerevisiae deletion strains, locus YLL041C, strain sdh2, hits give low values 1.02 | S. cerevisiae deletion strains, locus YLR027C, strain aat2, hits give low values 1.01 | S. cerevisiae deletion strains, locus YLR039C, strain RIC1, hits give low values 1.01 | S. cerevisiae deletion strains, locus YLR058C, strain SHM2, hits give low values 1.01 | S. cerevisiae deletion strains, locus YLR102C, strain apc9, hits give low values 0.984 | S. cerevisiae deletion strains, locus YLR113W, strain HOG1, hits give low values 1.03 | S. cerevisiae deletion strains, locus YLR221C, strain rsa3, hits give low values 1.02 | S. cerevisiae deletion strains, locus YLR258W, strain gsy2, hits give low values 0.996 | S. cerevisiae deletion strains, locus YLR262C, strain YPT6 (second series), hits give low values 1.01 | S. cerevisiae deletion strains, locus YLR262C, strain YPT6, hits give low values 0.963 | S. cerevisiae deletion strains, locus YLR268W, strain sec22, hits give low values 0.966 | S. cerevisiae deletion strains, locus YLR320W, strain mms22, hits give low values 1.01 | S. cerevisiae deletion strains, locus YLR330W, strain CHS5, hits give low values 0.989 | S. cerevisiae deletion strains, locus YLR342W, strain FKS1 (second series), hits give low values 1.01 | S. cerevisiae deletion strains, locus YLR342W, strain FKS1, hits give low values 1.01 | S. cerevisiae deletion strains, locus YLR357W, strain rsc2, hits give low values 0.975 | S. cerevisiae deletion strains, locus YLR370C, strain arc18, hits give low values 1 | S. cerevisiae deletion strains, locus YLR371W, strain rom2, hits give low values 0.98 | S. cerevisiae deletion strains, locus YLR384C, strain iki3, hits give low values 1 | S. cerevisiae deletion strains, locus YLR418C, strain cdc73, hits give low values 1.02 | S. cerevisiae deletion strains, locus YML016C, strain PPZ1, hits give low values 1.01 | S. cerevisiae deletion strains, locus YML032C, strain rad52, hits give low values 0.99 | S. cerevisiae deletion strains, locus YML120C, strain ndi1, hits give low values 1.03 | S. cerevisiae deletion strains, locus YML124C, strain tub3, hits give low values 0.998 | S. cerevisiae deletion strains, locus YMR058W, strain fet3, hits give low values 1.02 | S. cerevisiae deletion strains, locus YMR078C, strain ctf18, hits give low values 0.993 | S. cerevisiae deletion strains, locus YMR125W, strain sto1, hits give low values 0.997 | S. cerevisiae deletion strains, locus YMR129W, hits give low values 0.999 | S. cerevisiae deletion strains, locus YMR205C, strain PFK2, hits give low values 0.996 | S. cerevisiae deletion strains, locus YMR223W, strain ubp8, hits give low values 0.987 | S. cerevisiae deletion strains, locus YMR231W, strain pep5, hits give low values 0.999 | S. cerevisiae deletion strains, locus YMR307W, strain GAS1, hits give low values 1.08 | S. cerevisiae deletion strains, locus YNL067W, strain RPL9B, hits give low values 1.01 | S. cerevisiae deletion strains, locus YNL071W, strain lat1, hits give low values 1.01 | S. cerevisiae deletion strains, locus YNL128W, strain TEP1, hits give low values 1.02 | S. cerevisiae deletion strains, locus YNL175C, strain NOP13, hits give low values 1 | S. cerevisiae deletion strains, locus YNL183C, strain NPR1, hits give low values 0.912 | S. cerevisiae deletion strains, locus YNL197C, strain WHI3, hits give low values 0.968 | S. cerevisiae deletion strains, locus YNL209W, strain ssb2, hits give low values 1.01 | S. cerevisiae deletion strains, locus YNL224C, strain SQS1, hits give low values 1 | S. cerevisiae deletion strains, locus YNL233W, strain BNI4, hits give low values 1.03 | S. cerevisiae deletion strains, locus YNL248C, strain rpa49, hits give low values 0.992 | S. cerevisiae deletion strains, locus YNL250W, strain rad50, hits give low values 1.01 | S. cerevisiae deletion strains, locus YNL271C, strain bni1, hits give low values 0.981 | S. cerevisiae deletion strains, locus YNL298W, strain CLA4, hits give low values 0.988 | S. cerevisiae deletion strains, locus YNL307C, strain MCK1, hits give low values 0.993 | S. cerevisiae deletion strains, locus YNL322C, strain KRE1 (second series), hits give low values 1.01 | S. cerevisiae deletion strains, locus YNR049C, strain mso1, hits give low values 1.01 | S. cerevisiae deletion strains, locus YNR052C, strain pop2, hits give low values 0.966 | S. cerevisiae deletion strains, locus YOL006C, strain TOP1, hits give low values 1.13 | S. cerevisiae deletion strains, locus YOL012C, strain htz1 0.815 | S. cerevisiae deletion strains, locus YOL147C, strain pex11, hits give low values 0.999 | S. cerevisiae deletion strains, locus YOR001W, strain rrp6, hits give low values 1.03 | S. cerevisiae deletion strains, locus YOR061W, strain CKA2, hits give low values 1.01 | S. cerevisiae deletion strains, locus YOR069W, strain VPS5, hits give low values 1 | S. cerevisiae deletion strains, locus YOR070C, strain gyp1, hits give low values 1.01 | S. cerevisiae deletion strains, locus YOR080W, strain dia2, hits give low values 0.996 | S. cerevisiae deletion strains, locus YOR083W, strain WHI5 (second series), hits give low values 0.986 | S. cerevisiae deletion strains, locus YOR083W, strain WHI5, hits give low values 1.01 | S. cerevisiae deletion strains, locus YOR106W, strain vam3, hits give low values 1 | S. cerevisiae deletion strains, locus YOR136W, strain idh2, hits give low values 0.997 | S. cerevisiae deletion strains, locus YOR144C, strain elg1, hits give low values 0.999 | S. cerevisiae deletion strains, locus YOR184W, strain ser1, hits give low values 0.988 | S. cerevisiae deletion strains, locus YOR231W, strain MKK1, hits give low values 0.977 | S. cerevisiae deletion strains, locus YOR265W, strain rbl2, hits give low values 1 | S. cerevisiae deletion strains, locus YOR270C, strain vph1, hits give low values 1.02 | S. cerevisiae deletion strains, locus YOR290C, strain snf2, hits give low values 0.974 | S. cerevisiae deletion strains, locus YOR316C, strain cot1, hits give low values 0.977 | S. cerevisiae deletion strains, locus YPL051W, strain arl3, hits give low values 1.01 | S. cerevisiae deletion strains, locus YPL055C, strain LGE1, hits give low values 1.06 | S. cerevisiae deletion strains, locus YPL078C, strain atp4, hits give low values 1.01 | S. cerevisiae deletion strains, locus YPL106C, strain sse1, hits give low values 1.01 | S. cerevisiae deletion strains, locus YPL240C, strain hsp82, hits give low values 1.01 | S. cerevisiae deletion strains, locus YPL256C, strain CLN2, hits give low values 0.962 | S. cerevisiae deletion strains, locus YPR119W, strain clb2, hits give low values 0.976 | S. cerevisiae deletion strains, locus YPR141C, strain kar3, hits give low values 0.982 | S. cerevisiae deletion strains, locus YPR163C, strain tif3, hits give low values 0.973 | S. cerevisiae deletion strains, locus YPR167C, strain met16, hits give low values 0.984 | S. cerevisiae deletion strains, strain wtn01, hits give low values 0.993 | S. cerevisiae strains, strain wild type, hits give low values 1.02
